The entries come from a sample that favours the strongest signals as a whole.
Key:
Test in all cases: glycan array binding signal (z-score within array); higher = stronger binding
Conditions in all cases: glycan notation: IUPAC condensed, linker removed
[1] = target: Fuc(a1-2)Gal(b1-3)GlcNAc(b1-3)[Neu5Ac(a2-6)Gal(b1-4)GlcNAc(b1-6)]Gal(b1-4)Glc
Method in brief: (§1)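 Glycan array binding is given as a within-array Z-score, which can be read as non-binding when negative. The arrays, 3228 of them, came from the Consortium for Functional Glycomics database and were retained only where the protein sequence was available. Z-scores were averaged across arrays of the same protein sequence at different concentrations or buffers and across linkers.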

[2] = target: Fuc(a1-2)Gal(b1-3)[Fuc(a1-4)]GlcNAc(b1-2)Man(a1-3)[Fuc(a1-2)Gal(b1-3)[Fuc(a1-4)]GlcNAc(b1-2)Man(a1-6)]Man(b1-4)GlcNAc(b1-4)[Fuc(a1-6)]GlcNAc(b1-4)[Fuc(a1-6)]GlcNAc
Method in brief: as §1

[3] = target: Fuc(a1-2)[Gal(a1-3)]Gal(b1-3)GlcNAc(b1-2)Man(a1-3)[Fuc(a1-2)[Gal(a1-3)]Gal(b1-3)GlcNAc(b1-2)Man(a1-6)]Man(b1-4)GlcNAc(b1-4)GlcNAc
Method in brief: as §1

[4] = target: Fuc(a1-2)[Gal(a1-3)]Gal(b1-4)GlcNAc
Method in brief: as §1

[5] = target: Fuc(a1-2)[Gal(a1-3)]Gal(b1-4)GlcNAc(b1-2)Man(a1-3)[Fuc(a1-2)[Gal(a1-3)]Gal(b1-4)GlcNAc(b1-2)Man(a1-6)]Man(b1-4)GlcNAc(b1-4)GlcNAc
Method in brief: as §1

[6] = target: Fuc(a1-2)[Gal(a1-3)]Gal(b1-4)GlcNAc(b1-3)GalNAc
Method in brief: as §1

[7] = target: Fuc(a1-2)[Gal(a1-3)]Gal(b1-4)[Fuc(a1-3)]GlcNAc
Method in brief: as §1

[8] = target: Fuc(a1-2)[GalNAc(a1-3)]Gal(b1-3)GalNAc(a1-3)[Fuc(a1-2)]Gal(b1-4)GlcNAc
Method in brief: as §1

[9] = target: Fuc(a1-2)[GalNAc(a1-3)]Gal(b1-3)GalNAc(b1-3)Gal(a1-4)Gal(b1-4)Glc
Method in brief: as §1

[10] = target: Fuc(a1-2)[GalNAc(a1-3)]Gal(b1-4)GlcNAc(b1-3)Gal(b1-4)GlcNAc(b1-3)Gal(b1-4)GlcNAc
Method in brief: as §1

[11] = target: Fuc(a1-2)[GalNAc(a1-3)]Gal(b1-4)GlcNAc(b1-6)GalNAc
Method in brief: as §1

[12] = target: Fuc(a1-3)[Gal(b1-4)]GlcNAc(b1-2)Man
Method in brief: as §1

[13] = target: Fuc(a1-3)[Gal3S(b1-4)]GlcNAc6S
Method in brief: as §1

[14] = target: Gal(a1-3)Gal(b1-4)Glc
Method in brief: as §1

[15] = target: Gal(a1-4)Gal(b1-4)Glc
Method in brief: as §1

[16] = target: Gal(b1-3)GlcNAc(a1-6)Gal(b1-4)GlcNAc
Method in brief: as §1

[17] = target: Gal(b1-3)GlcNAc(b1-2)Man(a1-3)[Gal(b1-3)GlcNAc(b1-2)Man(a1-6)]Man(b1-4)GlcNAc(b1-4)[Fuc(a1-6)]GlcNAc
Method in brief: as §1

[18] = target: Gal(b1-4)GlcNAc(b1-2)Man(a1-3)[Gal(b1-4)GlcNAc(b1-2)Man(a1-6)][GlcNAc(b1-4)]Man(b1-4)GlcNAc(b1-4)[Fuc(a1-6)]GlcNAc
Method in brief: as §1

[19] = target: Gal(b1-4)GlcNAc(b1-2)Man(a1-6)Man(b1-4)GlcNAc(b1-4)GlcNAc
Method in brief: as §1

[20] = target: Gal(b1-4)GlcNAc(b1-3)Gal(b1-4)GlcNAc
Method in brief: as §1

[21] = target: Gal(b1-4)GlcNAc(b1-3)Gal(b1-4)GlcNAc(b1-3)Gal(b1-4)GlcNAc(b1-2)Man(a1-3)[Gal(b1-4)GlcNAc(b1-3)Gal(b1-4)GlcNAc(b1-3)Gal(b1-4)GlcNAc(b1-2)Man(a1-6)]Man(b1-4)GlcNAc(b1-4)GlcNAc
Method in brief: as §1

[22] = target: Gal(b1-4)GlcNAc(b1-3)Gal(b1-4)GlcNAc(b1-3)Gal(b1-4)GlcNAc(b1-3)Gal(b1-4)GlcNAc(b1-3)Gal(b1-4)GlcNAc(b1-2)[Gal(b1-4)GlcNAc(b1-3)Gal(b1-4)GlcNAc(b1-3)Gal(b1-4)GlcNAc(b1-3)Gal(b1-4)GlcNAc(b1-3)Gal(b1-4)GlcNAc(b1-6)]Man(a1-6)[Gal(b1-4)GlcNAc(b1-3)Gal(b1-4)GlcNAc(b1-3)Gal(b1-4)GlcNAc(b1-3)Gal(b1-4)GlcNAc(b1-3)Gal(b1-4)GlcNAc(b1-2)Man(a1-3)]Man(b1-4)GlcNAc(b1-4)[Fuc(a1-6)]GlcNAc
Method in brief: as §1

[23] = target: Gal(b1-4)GlcNAc(b1-6)GalNAc
Method in brief: as §1

[24] = target: Gal3S4S(b1-4)GlcNAc
Method in brief: as §1

[25] = target: GalNAc(a1-3)GalNAc(b1-3)Gal(a1-4)Gal(b1-4)GlcNAc
Method in brief: as §1

[26] = target: GalNAc(b1-3)Gal(a1-4)Gal(b1-4)GlcNAc
Method in brief: as §1

[27] = target: GalNAc(b1-4)GlcNAc
Method in brief: as §1

[28] = target: GalNAc(b1-4)GlcNAc(b1-2)Man
Method in brief: as §1

[29] = target: GalNAc(b1-4)GlcNAc(b1-3)GalNAc(b1-4)GlcNAc
Method in brief: as §1

[30] = target: GalNAc(b1-4)GlcNAc6S
Method in brief: as §1

[31] = target: GlcA(b1-6)Gal
Method in brief: as §1

[32] = target: GlcNAc(a1-4)Gal(b1-4)GalNAc
Method in brief: as §1

[33] = target: GlcNAc(a1-4)Gal(b1-4)GlcNAc(b1-3)Gal(b1-4)GlcNAc
Method in brief: as §1

[34] = target: GlcNAc(b1-2)Gal(b1-3)GalNAc
Method in brief: as §1

[35] = target: GlcNAc(b1-2)[GlcNAc(b1-6)]Man(a1-6)[GlcNAc(b1-2)Man(a1-3)]Man(b1-4)GlcNAc(b1-4)GlcNAc
Method in brief: as §1

[36] = target: GlcNAc(b1-2)[GlcNAc(b1-6)]Man(a1-6)[GlcNAc(b1-2)Man(a1-3)]Man(b1-4)GlcNAc(b1-4)[Fuc(a1-6)]GlcNAc
Method in brief: as §1

[37] = target: GlcNAc(b1-3)Gal(b1-4)GlcNAc
Method in brief: as §1

[38] = target: GlcNAc(b1-3)Gal(b1-4)GlcNAc(b1-6)[Gal(b1-3)]GalNAc
Method in brief: as §1

[39] = target: GlcNAc(b1-4)GlcNAc
Method in brief: as §1

[40] = target: Neu5Ac(a2-3)Gal(b1-3)GlcNAc
Method in brief: as §1

[41] = target: Neu5Ac(a2-3)Gal(b1-3)[GlcNAc(b1-6)]GalNAc
Method in brief: as §1

[42] = target: Neu5Ac(a2-3)Gal(b1-4)GlcNAc
Method in brief: as §1

[43] = target: Neu5Ac(a2-3)Gal(b1-4)GlcNAc(b1-3)Gal(b1-4)GlcNAc(b1-2)Man(a1-3)[Neu5Ac(a2-3)Gal(b1-4)GlcNAc(b1-3)Gal(b1-4)GlcNAc(b1-2)Man(a1-6)]Man(b1-4)GlcNAc(b1-4)GlcNAc
Method in brief: as §1

[44] = target: Neu5Ac(a2-3)Gal(b1-4)GlcNAc(b1-3)Gal(b1-4)GlcNAc(b1-3)Gal(b1-4)GlcNAc(b1-2)Man(a1-3)[Neu5Ac(a2-3)Gal(b1-4)GlcNAc(b1-3)Gal(b1-4)GlcNAc(b1-3)Gal(b1-4)GlcNAc(b1-2)Man(a1-6)]GalNAc
Method in brief: as §1

[45] = target: Neu5Ac(a2-3)Gal(b1-4)[Fuc(a1-3)]GlcNAc(b1-6)[Neu5Ac(a2-3)Gal(b1-3)]GalNAc
Method in brief: as §1

[46] = target: Neu5Ac(a2-6)Gal(b1-4)GlcNAc
Method in brief: as §1

[47] = target: Neu5Ac(a2-6)Gal(b1-4)GlcNAc(b1-2)Man(a1-3)[Neu5Ac(a2-3)Gal(b1-4)GlcNAc(b1-2)Man(a1-6)]Man(b1-4)GlcNAc(b1-4)GlcNAc
Method in brief: as §1

[48] = target: Neu5Ac(a2-6)Gal(b1-4)GlcNAc(b1-3)Gal(b1-3)GlcNAc
Method in brief: as §1

[49] = target: Neu5Ac(a2-6)GlcNAc(b1-4)GlcNAc(b1-4)GlcNAc
Method in brief: as §1

[50] = target: Neu5Ac(a2-8)Neu5Ac(a2-3)[GalNAc(b1-4)]Gal(b1-4)Glc
Method in brief: as §1

B1: SJA (Sophora japonica) (protein)
chain: FLGLFNSGGYSSSYQIVAVEFDTYINEWDPKTRHIGIDINSINSTKTVTWGWENGEVAIVLISYKAATETLTVSLTYPSSQTSYILSAAVDLKSILPEWVRIGF
- glycan array binding signal (z-score) [1]: -0.155
- glycan array binding signal (z-score) [2]: -0.175
- glycan array binding signal (z-score) [3]: 4.34
- glycan array binding signal (z-score) [4]: 2.19
- glycan array binding signal (z-score) [5]: 4.98
- glycan array binding signal (z-score) [6]: 0.012
- glycan array binding signal (z-score) [7]: 6.46
- glycan array binding signal (z-score) [8]: -0.406
- glycan array binding signal (z-score) [9]: -0.202
- glycan array binding signal (z-score) [10]: 0.248
- glycan array binding signal (z-score) [11]: -0.199
- glycan array binding signal (z-score) [12]: -0.248
- glycan array binding signal (z-score) [13]: -0.061
- glycan array binding signal (z-score) [14]: -0.143
- glycan array binding signal (z-score) [15]: -0.134
- glycan array binding signal (z-score) [16]: -0.076
- glycan array binding signal (z-score) [17]: -0.007
- glycan array binding signal (z-score) [18]: -0.337
- glycan array binding signal (z-score) [19]: -0.334
- glycan array binding signal (z-score) [20]: -0.148
- glycan array binding signal (z-score) [21]: 2.39
- glycan array binding signal (z-score) [22]: 2.24
- glycan array binding signal (z-score) [23]: -0.118
- glycan array binding signal (z-score) [24]: -0.23
- glycan array binding signal (z-score) [25]: -0.341
- glycan array binding signal (z-score) [26]: -0.186
- glycan array binding signal (z-score) [27]: 3.38
- glycan array binding signal (z-score) [28]: 2.46
- glycan array binding signal (z-score) [29]: 8.25
- glycan array binding signal (z-score) [30]: 3.05
- glycan array binding signal (z-score) [31]: -0.111
- glycan array binding signal (z-score) [32]: -0.15
- glycan array binding signal (z-score) [33]: -0.229
- glycan array binding signal (z-score) [34]: -0.192
- glycan array binding signal (z-score) [35]: -0.255
- glycan array binding signal (z-score) [36]: -0.375
- glycan array binding signal (z-score) [37]: -0.101
- glycan array binding signal (z-score) [38]: -0.24
- glycan array binding signal (z-score) [39]: -0.142
- glycan array binding signal (z-score) [40]: -0.139
- glycan array binding signal (z-score) [41]: -0.156
- glycan array binding signal (z-score) [42]: -0.241
- glycan array binding signal (z-score) [43]: 0.783
- glycan array binding signal (z-score) [44]: 3.51
- glycan array binding signal (z-score) [45]: -0.056
- glycan array binding signal (z-score) [46]: -0.22
- glycan array binding signal (z-score) [47]: -0.178
- glycan array binding signal (z-score) [48]: -0.207
- glycan array binding signal (z-score) [49]: -0.288
- glycan array binding signal (z-score) [50]: -0.232

— the supplement of paper PMC8728848
